Data reported in PubChem BioAssay (Tox21).
“And” between values parts separate entries of the source, which are not always exact repeats. Equal entries are not always repeated. Inconclusive results are not listed. Values without a mark were called inactive. The source made the active and inactive calls. Calls follow the shape of the dose curve; as a rule, active = well fitted curve in the direction sought with a large enough effect in the repeat runs; inconclusive = weak or mixed curves; inactive = no such curve, though single readings can be large; an effect the other way counts as inactive or inconclusive.

Columns and labels:
[1] = molecular target: Cytochrome P450 2C19 (Homo sapiens) (UniProt P33261); assay: Cytochrome P450 Family 2 Subfamily C Member 19 (CYP2C19) small molecule antagonists: luciferase reporter qHTS assay (AID 1671197); also: nearly all actives have a fitted effect of over 65% in size
Sequence of Cytochrome P450 2C19 (Homo sapiens) (P33261 whole entry, looked up): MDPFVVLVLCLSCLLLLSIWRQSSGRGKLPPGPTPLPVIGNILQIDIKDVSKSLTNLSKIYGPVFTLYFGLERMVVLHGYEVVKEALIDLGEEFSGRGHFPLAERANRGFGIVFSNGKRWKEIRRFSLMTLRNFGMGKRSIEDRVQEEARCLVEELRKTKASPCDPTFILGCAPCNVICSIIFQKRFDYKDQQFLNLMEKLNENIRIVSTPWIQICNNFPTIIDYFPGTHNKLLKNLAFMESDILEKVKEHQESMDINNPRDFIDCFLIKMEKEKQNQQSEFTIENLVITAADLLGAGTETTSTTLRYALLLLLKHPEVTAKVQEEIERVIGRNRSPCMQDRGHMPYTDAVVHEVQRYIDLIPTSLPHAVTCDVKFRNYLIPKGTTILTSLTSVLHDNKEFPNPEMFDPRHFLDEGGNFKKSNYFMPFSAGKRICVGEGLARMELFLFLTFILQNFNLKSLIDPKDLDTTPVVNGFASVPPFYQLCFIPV
How it was run: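 Compounds were tested on CYP2C19 activity via proluciferin conversion to luciferin. The 37C, 1 h reaction followed NADPH addition; detection reagent stopped it.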

[2] = molecular target: Cytochrome P450 2C9 (Homo sapiens) (UniProt P11712); assay: Cytochrome P450 Family 2 Subfamily C Member 9 (CYP2C9) small molecule antagonists: luciferase reporter qHTS assay (AID 1671198); also: nearly all actives have a fitted effect of over 50% in size
Sequence of Cytochrome P450 2C9 (Homo sapiens) (P11712 whole entry, looked up): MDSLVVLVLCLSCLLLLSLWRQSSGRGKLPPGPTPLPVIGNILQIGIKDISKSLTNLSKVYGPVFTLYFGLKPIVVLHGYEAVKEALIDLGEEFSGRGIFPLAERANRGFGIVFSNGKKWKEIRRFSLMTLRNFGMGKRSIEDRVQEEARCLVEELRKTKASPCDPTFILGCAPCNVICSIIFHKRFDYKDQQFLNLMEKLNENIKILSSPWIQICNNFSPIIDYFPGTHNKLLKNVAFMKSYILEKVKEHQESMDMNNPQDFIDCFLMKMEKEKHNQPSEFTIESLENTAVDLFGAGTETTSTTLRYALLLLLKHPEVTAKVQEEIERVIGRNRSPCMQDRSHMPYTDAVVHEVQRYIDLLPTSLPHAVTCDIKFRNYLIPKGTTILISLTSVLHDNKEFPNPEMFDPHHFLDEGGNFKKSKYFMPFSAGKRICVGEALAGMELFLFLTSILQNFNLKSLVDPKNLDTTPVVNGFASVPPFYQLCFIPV
How it was run: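 P450-Glo proluciferin substrate with CYP2C9 enzyme; 10 min RT preincubation, then NADPH regeneration 1 h at 37C; luciferin detection reagent 20 min RT, luminescence in relative luminescence units.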

[3] = molecular target: Cytochrome P450 1A2 (Homo sapiens) (UniProt P05177); assay: Cytochrome P450 Family 1 Subfamily A Member 2 (CYP1A2) small molecule antagonists: luciferase reporter qHTS assay (AID 1671199); also: nearly all actives have a fitted effect of over 50% in size
Sequence of Cytochrome P450 1A2 (Homo sapiens) (P05177 whole entry, looked up): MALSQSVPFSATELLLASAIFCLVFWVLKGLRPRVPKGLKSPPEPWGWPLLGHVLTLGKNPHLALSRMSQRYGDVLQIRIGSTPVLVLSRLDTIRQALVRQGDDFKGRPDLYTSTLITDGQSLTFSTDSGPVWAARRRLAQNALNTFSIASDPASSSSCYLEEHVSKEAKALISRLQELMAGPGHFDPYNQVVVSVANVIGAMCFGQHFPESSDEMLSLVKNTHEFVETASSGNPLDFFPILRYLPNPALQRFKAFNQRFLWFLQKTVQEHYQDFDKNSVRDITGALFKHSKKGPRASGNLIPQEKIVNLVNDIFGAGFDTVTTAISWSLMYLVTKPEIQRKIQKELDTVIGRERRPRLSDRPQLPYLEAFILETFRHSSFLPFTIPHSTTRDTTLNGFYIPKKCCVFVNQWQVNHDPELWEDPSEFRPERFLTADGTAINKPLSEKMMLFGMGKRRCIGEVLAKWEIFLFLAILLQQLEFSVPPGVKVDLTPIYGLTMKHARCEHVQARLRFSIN
How it was run: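 Quantitative high-throughput format using the P450-Glo CYP1A2 system. Reaction initiated by NADPH regeneration solution, 1 h at room temperature, then stopped with detection reagent; luminescence measured 20 min later.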

[4] = molecular target: Voltage-gated inwardly rectifying potassium channel KCNH2 (Homo sapiens) (UniProt Q12809); assay: Human Ether-a-go-go-Related Gene (hERG) channel small molecule antagonists: fluorescence cell-based qHTS assay (AID 1671200); also: nearly all actives have a fitted effect of over 50% in size
Sequence of Voltage-gated inwardly rectifying potassium channel KCNH2 (Homo sapiens) (Q12809 whole entry, looked up): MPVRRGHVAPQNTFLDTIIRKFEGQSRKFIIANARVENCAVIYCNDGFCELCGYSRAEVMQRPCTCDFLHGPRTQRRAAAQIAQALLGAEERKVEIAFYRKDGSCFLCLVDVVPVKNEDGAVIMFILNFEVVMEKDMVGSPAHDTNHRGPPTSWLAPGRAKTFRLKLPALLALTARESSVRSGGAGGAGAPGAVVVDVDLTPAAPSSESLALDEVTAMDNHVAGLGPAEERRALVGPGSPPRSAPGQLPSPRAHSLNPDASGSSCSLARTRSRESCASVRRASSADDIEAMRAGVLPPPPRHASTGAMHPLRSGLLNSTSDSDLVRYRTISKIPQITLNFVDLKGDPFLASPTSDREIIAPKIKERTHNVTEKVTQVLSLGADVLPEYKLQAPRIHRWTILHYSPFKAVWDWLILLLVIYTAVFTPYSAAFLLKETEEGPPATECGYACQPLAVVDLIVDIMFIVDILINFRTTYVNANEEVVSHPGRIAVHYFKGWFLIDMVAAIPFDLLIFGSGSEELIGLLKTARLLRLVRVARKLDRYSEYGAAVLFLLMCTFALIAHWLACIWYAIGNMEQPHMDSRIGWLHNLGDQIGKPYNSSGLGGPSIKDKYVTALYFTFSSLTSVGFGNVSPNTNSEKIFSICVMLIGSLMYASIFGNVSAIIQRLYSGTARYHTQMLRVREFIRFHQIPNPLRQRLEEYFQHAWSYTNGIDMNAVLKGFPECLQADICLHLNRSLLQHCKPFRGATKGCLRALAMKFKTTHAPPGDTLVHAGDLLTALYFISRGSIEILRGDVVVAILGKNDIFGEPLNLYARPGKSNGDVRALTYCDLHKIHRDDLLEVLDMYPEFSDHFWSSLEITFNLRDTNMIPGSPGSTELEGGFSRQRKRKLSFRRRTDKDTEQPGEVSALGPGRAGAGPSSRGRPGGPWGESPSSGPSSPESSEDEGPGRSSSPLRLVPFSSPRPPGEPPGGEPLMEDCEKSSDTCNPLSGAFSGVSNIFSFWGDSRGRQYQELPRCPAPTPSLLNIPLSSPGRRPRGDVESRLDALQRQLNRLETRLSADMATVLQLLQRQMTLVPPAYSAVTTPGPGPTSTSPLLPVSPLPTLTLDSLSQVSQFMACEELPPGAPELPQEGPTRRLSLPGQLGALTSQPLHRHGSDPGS
How it was run: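 Thallium served as the potassium surrogate; its influx into dye-loaded U2OS cells carrying the channel was measured by fluorescence over 2 min.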
Potency is read from the fitted curve at half-maximal effect.

Structure (SMILES)	Potency [1]	Potency [2]	Potency [3]	Potency [4]
CN(C)[C@@H](CCOc1cccc2ccccc12)c1ccccc1	0.977 µM (active)	15.5 µM (active)	7.76 µM (active)	6.01 µM (active)
CC(=O)Oc1cc2c(s1)CCN(C(C(=O)C1CC1)c1ccccc1F)C2 (configuration not stated)	6.92 µM (active)	13.8 µM (active)	inactive	–
CCCCC(CC)CN1CN(CC(CC)CCCC)CC(C)(N)C1 (configuration not stated)	inactive	inactive	inactive	2.68 µM (active)
CCCCN(CCCC)CC(O)c1cc(Cl)cc2c1-c1ccc(Cl)cc1/C2=C/c1ccc(Cl)cc1 (configuration not stated)	17.4 µM (active)	17.4 µM (active)	16.2 µM (active)	–
COc1ccc(NC(=O)CC(C)=O)cc1	inactive	inactive	25.2 µM (active)	–
CC(C)(C)NSc1nc2ccccc2s1	32.2 µM (active)	16.2 µM (active)	32.2 µM (active)	inactive
C#Cc1ccc(-c2ccccc2F)cc1	7.76 µM (active)	15.5 µM (active)	0.911 µM (active)	inactive
CC(N=C(NC#N)Nc1ccncc1)C(C)(C)C (configuration not stated)	1.55 µM (active)	13.8 µM (active)	inactive	–
CCC(CC)(CC(=O)Nc1cccc(/C=C/c2nc(C3CCC3)cs2)c1)C(=O)O	inactive	27.5 µM (active)	24.5 µM (active)	inactive
OC[C@H]1O[C@H](O[C@H]2O[C@H](CO)[C@@H](O)[C@H](O)[C@H]2O)[C@H](O)[C@@H](O)[C@@H]1O	inactive	inactive	63.7 µM (active)	inactive
COc1ccc2c(c1)c(CC(=O)OC/C=C(\C)CC/C=C(\C)CCC=C(C)C)c(C)n2C(=O)c1ccc(Cl)cc1	15.5 µM (active)	17.4 µM (active)	17.4 µM (active)	inactive
Fc1ccc(C(c2ccc(F)cc2)N2CCNCC2)cc1	inactive	inactive	inactive	–
C#CC1(O)CC[C@H]2[C@@H]3CCC4=CCCC[C@@H]4[C@H]3CC[C@@]21C (some centres not stated)	7.96 µM (active) and 11 µM (active)	7.1 µM (active) and 6.92 µM (active)	39.9 µM (active)	–
CCCCCCCCCCCCOC(=O)c1ccc(O)cc1	4.02 µM (active)	4.52 µM (active)	12.7 µM (active)	inactive
Cc1nc2n(c(=O)c1CCN1CCC(c3noc4cc(F)ccc34)CC1)CCCC2	inactive	inactive	–	–
CN(C)Cc1cc(C(C)(C)C)c(O)c(C(C)(C)C)c1	10 µM (active)	11.2 µM (active)	–	–
O=C(O)[C@H](O)[C@@H](O)[C@H](O[C@@H]1O[C@H](CO)[C@H](O)[C@H](O)[C@H]1O)[C@H](O)CO	inactive	inactive	inactive	–

Structure (SMILES)	Potency [1]	Potency [2]	Potency [3]	Potency [4]
CCO[C@@H]1O[C@H](C(COCc2ccccc2)OCc2ccccc2)[C@H](OCc2ccccc2)[C@H]1O (some centres not stated)	4.9 µM (active)	8.71 µM (active)	inactive	–
[Cu+]	2.24 µM (active)	11.2 µM (active)	39.9 µM (active)	inactive
CCCc1ccc(OCC(=O)N2CCN(C(=O)COc3ccc(CCC)cc3OC)CC2)c(OC)c1	3.47 µM (active)	3.47 µM (active)	inactive	1.34 µM (active)
CCOC(=O)Cn1cccc1-c1nc(-c2ccc(OC)cc2)c(-c2ccc(OC)cc2)s1	3.89 µM (active)	3.89 µM (active)	inactive	–
CC(C)=CCNc1ncnc2c1ncn2[C@@H]1O[C@H](CO)[C@@H](O)[C@H]1O	inactive	inactive	inactive	inactive
Cc1ccc(C(=O)O)cc1	inactive	inactive	inactive	–
COC(=O)c1ccccc1OC	inactive	inactive	25.2 µM (active)	–
Cc1ccc(O)c(O)c1	inactive	inactive	–	–
CNC(=O)c1ccccc1Sc1ccc2c(/C=C/c3ccccn3)n[nH]c2c1	17.4 µM (active)	6.92 µM (active)	2.75 µM (active)	inactive
CCCCNS(=O)(=O)c1ccc(C)cc1	5.64 µM (active)	22.4 µM (active)	31.7 µM (active)	inactive
CCCC1CCC(=O)CC1	inactive	inactive	inactive	inactive
O=S(=O)(O)c1ccc(Nc2nc(Nc3ccc(/C=C/c4ccc(Nc5nc(Nc6ccc(S(=O)(=O)O)cc6)nc(N(CCO)CCO)n5)cc4S(=O)(=O)O)c(S(=O)(=O)O)c3)nc(N(CCO)CCO)n2)cc1	inactive	inactive	inactive	inactive
CCCCCCCC/C=C\CCCCCCCCN	4.36 µM (active)	38.9 µM (active)	12.9 µM (active)	–
Cc1cccc(C)c1NC(=O)c1ccc(N)cc1	inactive	inactive	inactive	–
CC(C)CCOC(=O)/C=C/c1ccccc1	63.5 µM (active)	40.1 µM (active)	22.5 µM (active)	–
C=C(CC)C(=O)c1ccc(OCC(=O)O)c(Cl)c1Cl	inactive	8.88 µM (active) and 5.49 µM (active)	inactive	inactive
